This passage reports outcome and AC50 results from PubChem BioAssay (EPA / NIEHS).

A short description of experiment [1]: CCTE_Shafer_MEA_dev_firing_rate_mean: CCTE's Neural Network Formation Assay for Mean Firing Rate, Shafer Lab (AID 2284031). In a few lines: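 Spike frequency (spikes/recording length, averaged over active electrodes) was recorded on days 5, 7, 9 and 12 and collapsed to AUC; rat cortical cultures received compound continuously over 12 days of network development.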

Experiment [2] in a line: CCTE_Shafer_MEA_dev_per_burst_spike_percent: CCTE's Neural Network Formation Assay for Percent of Spikes in a Burst, Shafer Lab (AID 2284032). In outline:
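Value is trapezoidal AUC over recordings on days 5, 7, 9 and 12 of the well-mean fraction of spikes falling in single-electrode bursts; rat cortical cultures exposed continuously from plating, treatment renewed DIV 5 and 9, fitted downward against DMSO.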

The nature of experiment [3]: CCTE_Shafer_MEA_dev_active_electrodes_number: CCTE's Neural Network Formation Assay for Number of Active Electrodes, Shafer Lab (AID 2284040; active = hit-call score of the fitted dose curve at least 0.9, where 1 is the maximum). In a few lines: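 Counts electrodes per well firing at least 5 spikes/min, recorded on days 5, 7, 9 and 12 in rat cortical cultures dosed continuously from plating (treatment refreshed DIV 5, 9). Value is the area under the curve over recordings, fitted downward relative to DMSO.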

A short description of experiment [4]: CCTE_Shafer_MEA_dev_burst_rate: CCTE's Neural Network Formation Assay for Burst Rate, Shafer Lab (AID 2284042). In outline:
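Developmental network assay measuring how 12-day exposure of rat cortical neuron cultures alters bursting on extracellular MEA recordings. Values are AUC of well-mean burst rate across four recording days, relative to DMSO vehicle.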

Experiment [5] is described as follows: CCTE_Shafer_MEA_dev_bursting_electrodes_number: CCTE's Neural Network Formation Assay for Number of Bursting Electrodes, Shafer Lab (AID 2284043; active = hit-call score of the fitted dose curve at least 0.9, where 1 is the maximum). In a few lines:
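Number of electrodes reaching ≥1 burst every 2 min was recorded at DIV 5, 7, 9 and 12 and collapsed as trapezoidal area under the curve. Cultures were rat cortical neurons on MEA plates, dosed continuously from plating with medium and treatment refreshed on DIV 5 and 9.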

Experiment [6] is described as follows: CCTE_Shafer_MEA_dev_burst_duration_mean: CCTE's Neural Network Formation Assay for Mean Burst Duration, Shafer Lab (AID 2284045). In a few lines:
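Mean single-electrode burst duration (first to last spike), averaged over bursting electrodes per well, then integrated as area-under-curve across recordings at days 5, 7, 9 and 12. Rat cortical cultures on MEAs, compound present from plating, refreshed at feeds.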

Experiment [7] is described as follows: CCTE_Shafer_MEA_dev_interburst_interval_mean: CCTE's Neural Network Formation Assay for Mean Interburst Interval, Shafer Lab (AID 2284046).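 Note: well-mean interburst interval of bursting electrodes as AUC over four recording days; curve fitted for decrease in interburst interval relative to DMSO.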 In a few lines: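 Network formation assay in primary rat cortical cultures, exposed from DIV 0 to 12. Mean interburst interval per well, integrated as AUC over four recordings.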
Experiment [8] can be described thus: CCTE_Shafer_MEA_dev_inter_network_spike_interval_mean: CCTE's Neural Network Formation Assay for Mean Inter-network Spike Interval, Shafer Lab (AID 2284047). In a few lines: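 Compound was given at plating to primary rat cortical neurons and renewed with full medium changes on DIV 5 and 9. Extracellular activity was recorded on days 5, 7, 9, 12; AUC values were fitted for loss relative to DMSO control.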

The nature of experiment [9]: CCTE_Shafer_MEA_dev_network_spike_number: CCTE's Neural Network Formation Assay for Number of Network Spikes, Shafer Lab (AID 2284048).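 Note: synchronized bursts across electrodes counted on days 5 7 9 12 and integrated as AUC.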 In a few lines: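 Number of network spikes (coordinated firing across electrodes) recorded on days 5, 7, 9 and 12 and summarised as area under the curve. Rat cortical cultures on MEA, continuous compound exposure with full medium/treatment exchange at DIV 5 and 9.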

The nature of experiment [10]: CCTE_Shafer_MEA_dev_network_spike_peak: CCTE's Neural Network Formation Assay for Mean Number of Electrodes in Network Spike, Shafer Lab (AID 2284049). In outline: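 Rat cortical primary culture, 1.5 x 10^5 cells/well, 48-well MEA (16 electrodes/well). Dosing day 0 through DIV 12, full media/compound exchange DIV 5, 9. AxIS adaptive spike detection; AUC over days 5/7/9/12; loss-of-signal vs DMSO.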

Experiment [11] is described as follows: CCTE_Shafer_MEA_dev_spike_duration_mean: CCTE's Neural Network Formation Assay for Mean Spike Duration, Shafer Lab (AID 2284051).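 Note: mean network spike duration pooled as area under curve over DIV 5 to 12 recordings.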 In a few lines: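 With DMSO as baseline, loss of mean network spike duration was scored from extracellular recordings of rat cortical neurons on MEA plates. Exposure spanned plating to DIV 12; the four recording days were collapsed into one AUC value.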

Experiment [12] is described as follows: CCTE_Shafer_MEA_dev_network_spike_duration_std: CCTE's Neural Network Formation Assay for Standard Deviation of Network Spike Duration, Shafer Lab (AID 2284052).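 Note: hits are decreases in network spike duration SD versus DMSO vehicle.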 In a few lines:
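Developing networks of rat cortical neurons were exposed over twelve days in vitro on 48-well MEA plates. Trapezoidal AUC of recordings (DIV 5–12) was analysed for signal loss relative to DMSO vehicle.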

Experiment [13] is described as follows: CCTE_Shafer_MEA_dev_per_network_spike_spike_number_mean: CCTE's Neural Network Formation Assay for Mean Number of Spikes in a Network Spike, Shafer Lab (AID 2284053). In outline: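 First, rat cortical cells (1.5 x 10^5/well) were seeded onto MEA wells; second, dosing began at plating and was refreshed on DIV 5 and 9; finally, network-spike spike counts across DIV 5–12 were summarized as AUC.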

A short description of experiment [14]: CCTE_Shafer_MEA_dev_per_network_spike_spike_percent: CCTE's Neural Network Formation Assay for Percent of Spikes in a Network Spike, Shafer Lab (AID 2284054). In outline:
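Metric: fraction of spikes falling in a 0.05 s window at network-spike peaks. Recordings were made on days 5, 7, 9 and 12 and collapsed by trapezoidal AUC. Cultures were rat cortical neurons on MEA plates, dosed continuously from plating, re-dosed at media changes.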

Experiment [15] in a line: CCTE_Shafer_MEA_dev_LDH: CCTE's Lactate Dehydrogenase Assay for Cytotoxicity in the Neural Network Formation Assay, Shafer Lab (AID 2284068; active = hit-call score of the fitted dose curve at least 0.9, where 1 is the maximum;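 note: exposure for twelve days from plating with re-dosing on DIV 5 and 9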). In a few lines:
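Developing rat cortical networks on MEA plates are exposed to compound for 12 days from plating. LDH activity is measured spectrophotometrically, with DMSO as baseline.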

Experiment [16] can be described thus: CCTE_Shafer_MEA_dev_AB: CCTE's Alamar Blue Assay for Cytotoxicity in the Neural Network Formation Assay, Shafer Lab (AID 2284083; active = hit-call score of the fitted dose curve at least 0.9, where 1 is the maximum;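 note: resazurin reduction fluorescence as viability of cultured neurons; twelve days of exposure from plating with re-dosing on DIV 5 and 9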). In outline: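 Cytotoxicity companion to the developmental MEA: primary rat cortical neurons, 12-day exposure starting day 0, compound refreshed DIV 5 and 9; resazurin fluorescence, fitted against DMSO vehicle.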
For orientation: Resazurin is reduced to fluorescent resorufin, in cell work by metabolically active cells.

Experiment [17] is described as follows: CCTE_Shafer_MEA_dev_mutual_information_norm: CCTE's Neural Network Formation Assay for Mutual Information Normalization, Shafer Lab (AID 2284091). In a few lines: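 Shared information across electrodes, tracked on days 5, 7, 9 and 12 of network development and collapsed as trapezoidal area under the curve. Rat cortical cultures were treated continuously from plating, with treatment renewed at feeds on DIV 5 and 9; DMSO baseline, negative-direction fit.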

Experiment [18] can be described thus: IUF_NPC1a_proliferation_area_72hr: Leibniz Research Institute for Environmental Medicine (IUF) 72-hour Neural Progenitor Cell Proliferation Area Assay (NPC1a) (AID 2284208). In outline:
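Proliferation read as increase in sphere area by phase-contrast imaging over 72 h continuous compound exposure (no renewal) of hNPC spheres grown with EGF/FGF at 37C, 5% CO2. Growth-factor withdrawal served as positive control; DMSO as baseline.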

Experiment [19] is described as follows: IUF_NPC1_viability_72hr: Viability Assessment at 72 hours in the Leibniz Research Institute for Environmental Medicine (IUF) Neural Progenitor Cell Proliferation Assay (NPC1) (AID 2284209). In a few lines:
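Viability was measured by resazurin-to-resorufin fluorescence (alamar blue) after 72 h of continuous exposure without compound renewal. Each well held one hNPC sphere (gestational week 16-19 fetal cortex, 0.25-0.35 mm) cultured in EGF/FGF proliferation medium at 37C and pH 7.2-7.6.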

Experiment [20] can be described thus: CCTE_Mundy_HCI_Cortical_Synap_Neur_Matur_NeuriteSpotCountPerNeuriteLength: CCTE's Synaptogenesis and Neurite Maturation Assay in rat cortical cells for Neurite Spot Count per Neurite Length, Mundy Lab (AID 2284210). In a few lines: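 Synaptophysin spots per unit neurite length, measured by automated imaging of MAP2/synaptophysin/Hoechst-stained neurons. Cultures from rat cortex received chemical at DIV 7 with media change through DIV 12; glial growth arrested by AraC at DIV 5; DMSO baseline.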

Experiment [21] in a line: CCTE_Mundy_HCI_Cortical_Synap_Neur_Matur_BPCount: CCTE's Synaptogenesis and Neurite Maturation Assay in rat cortical cells for Branch Point Count, Mundy Lab (AID 2284211). In a few lines:
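HCI read-out of branch points from MAP2/synaptophysin/Hoechst immunofluorescence; rat cortical cultures, AraC DIV 5, dosing DIV 7, fixed DIV 12; fit in positive direction vs DMSO baseline.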

Experiment [22] in a line: CCTE_Mundy_HCI_Cortical_NOG_NeuriteCount: CCTE's Neurite Outgrowth Assay in rat cortical cells for Neurite Count, Mundy Lab (AID 2284212).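 Note: cells fixed about two days after chemical exposure began.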 In outline:
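Rat cortical primary cells; compound added 2 h post-plating, 1/10 dilution of working solution. Anti-betaIII-tubulin/AF488 ICC; ArrayScan neurite count vs DMSO.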

Experiment [23] in a line: CCTE_Mundy_HCI_Cortical_NOG_NeuriteLength: CCTE's Neurite Outgrowth Assay in rat cortical cells for Neurite Length, Mundy Lab (AID 2284213).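 Note: neurites imaged about 48 to 50 h after chemical exposure began.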 In a few lines: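 First, rat primary cortical cells were plated and, 2 h later, given test chemical as a 1/10 dilution. Finally, βIII-tubulin immunostaining enabled automated imaging of neurite length.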

Molecules are shown by their SMILES. Inconclusive results are not listed. The source made the active and inactive calls. Rule for the calls, unless noted: active = hit-call score of the fitted dose curve at least 0.9, where 1 is the maximum; inactive = score below 0.9.

One may read the AC50 as the concentration giving half of the maximal activity seen. In the case of `CC(=O)[O-].[Tl+]`, the compound was called inactive in experiment [1], in [2], in experiment [3], in experiment [4], in experiment [5] and in experiment [6]. Also, the result in [7], in experiment [8], in experiment [9], in [10], in experiment [11] and in experiment [13] was inactive. The compound was called inactive in experiment [14], in [15], in experiment [16], in experiment [17] and in [19]. Further, the AC50 was 12.1 µM (active) in [12]; 76.8 µM (active) in experiment [18]; 35.1 µM (active) in experiment [20]; 9.92 µM (active) in experiment [21]; 59.5 µM (active) in [22]; 75.3 µM (active) in [23].
